IL1B secr inh: qHTS for Inhibitors of Inflammasome Signaling: IL-1-beta AlphaLISA Primary Screen; THP-1 LPS/ATP IL-1B secretion, AlphaLISA, 16 h; stronger effect = lower value; activity change, % at 57.5 µM; 360,000 compounds, 4.7% hits; AID 743279, 2014; in the data active = activity change below about -50%; inconclusive = mostly about -30% to -49%; also: % is scaled to controls: 0 for no effect and ±100 for the full control effect
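Secreted IL-1B measured by AlphaLISA bead assay after 16 h compound exposure of THP-1 cells; compounds (final up to 57.5 uM) added 1 h before LPS (250 ng/mL) and ATP (1.25 mM) stimulation; lower signal means less secretion.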
HepG2 tox: qHTS for Inhibitors of TGF-b: Cytotox Counterscreen; 410,000 compounds, 0.76% hits; Potency, µM (series often up to 46.1 µM), without a hit: at the highest dose activity change, negative = cytotoxicity, usual class: cytotoxic; AID 588856, 2011; HepG2 CAGA-GFP viability, ATP luminescence, 18 h; also: potency is read from the fitted curve at half-maximal effect
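CellTiter-Glo luminescence gave cytotoxicity after 18 hours at 37 degrees C. The cells were HepG2 CAGA-GFP in 1% FBS DMEM, stimulated with 500 pg/mL TGF-beta after compound addition. %Activity was normalised to no-cell wells (complete cell-killing) and DMSO (no toxicity), and curves were fitted and classified.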
TDP1 cell CPT: qHTS for Inhibitors of human tyrosyl-DNA phosphodiesterase 1 (TDP1): qHTS in cells in presence of CPT | chicken DT40 Tdp1-/-;hTDP1 cells + 20 nM CPT, ATP luminescence, 48 h | Potency, µM (highest dose often 46.2 µM), without a hit: at the top dose activity change, negative = growth inhibition, usual class: inhibitors | AID 686979, 2013 | 420,000 compounds, 12% hits; also: potency is read from the fitted curve at half-maximal effect; % is scaled to controls: 0 for no effect and ±100 for the full control effect; nearly all actives have a fitted effect of over 55% in size
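Chicken DT40 Tdp1-/- cells stably complemented with human TDP1 were seeded at 400 cells/well in medium containing 20 nM camptothecin, exposed to pin-transferred compounds, and grown at 37 °C for at least 48 hr. Viability was read as ATP luminescence.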
TDP1 cell noCPT: qHTS for Inhibitors of human tyrosyl-DNA phosphodiesterase 1 (TDP1): qHTS in cells in absence of CPT; Potency, µM (top dose mostly 46.2 µM), for the others: at the top dose activity change, negative = growth inhibition, actives largely listed as inhibitors; DT40 Tdp1-/- hTDP1 cells, no CPT, ATP luminescence, 48 h; 420,000 compounds, 15% hits; also: potency is read from the fitted curve at half-maximal effect; % is scaled to controls: 0 for no effect and ±100 for the full control effect; nearly all actives have a fitted effect of over 55% in size
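Growth kinetics read by CellTiter-Glo luminescence after ≥48 hr at 37 °C. Cells: DT40 Tdp1-/- stably carrying human TDP1, 400 per well, compound exposure in the absence of CPT (DMSO vehicle).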
ASM inhibitor: Inhibitors of Secretory Acid Sphingomyelinase (S-ASM): qHTS; Sphingomyelin phosphodiesterase (Homo sapiens), P17405; placental ASM, HMU-PC fluorogenic substrate, 60 min; Potency, µM (doses to about 57.5 µM), for inactives: at the top dose activity change, negative = inhibition, usual class: inhibitors; 340,000 compounds, 0.006% hits; also: potency is read from the fitted curve at half-maximal effect
Target sequence (P17405 47-631 limits assumed): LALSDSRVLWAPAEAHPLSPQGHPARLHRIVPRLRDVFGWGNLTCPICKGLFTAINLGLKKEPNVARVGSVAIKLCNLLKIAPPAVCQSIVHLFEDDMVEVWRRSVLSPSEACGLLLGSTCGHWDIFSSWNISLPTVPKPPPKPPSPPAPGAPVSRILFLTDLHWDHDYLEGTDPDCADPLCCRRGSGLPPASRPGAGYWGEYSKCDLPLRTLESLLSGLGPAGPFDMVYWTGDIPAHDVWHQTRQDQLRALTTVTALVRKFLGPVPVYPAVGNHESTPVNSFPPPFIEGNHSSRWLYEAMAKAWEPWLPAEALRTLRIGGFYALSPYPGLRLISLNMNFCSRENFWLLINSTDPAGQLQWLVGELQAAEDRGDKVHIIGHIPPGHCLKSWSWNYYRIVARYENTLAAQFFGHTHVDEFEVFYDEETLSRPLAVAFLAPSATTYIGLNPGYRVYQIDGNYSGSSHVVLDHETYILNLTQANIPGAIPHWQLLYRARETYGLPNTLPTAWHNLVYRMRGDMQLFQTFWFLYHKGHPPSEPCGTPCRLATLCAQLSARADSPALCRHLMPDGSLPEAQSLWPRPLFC
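Steps: dispense placental human ASM, pin compound, wait 10 min at room temperature, add HMU-PC0 substrate at 9 uM final, incubate 60 min at 37 °C, add stop solution raising pH to 10, read fluorescence.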
TGFb inhibitor: qHTS for Inhibitors of TGF-b | HepG2 CAGA-GFP TGF-b/SMAD3 reporter, GFP fluorescence, 18 h; TGF-beta stimulated, 500 pg/mL final | Potency, µM (doses to about 46.1 µM), inactives show at the highest dose activity, negative = inhibition, usual class: inhibitors | 410,000 compounds, 1.2% hits; also: potency is read from the fitted curve at half-maximal effect; % is scaled to controls: 0 for no effect and ±100 for the full control effect; nearly all actives have a fitted effect of over 65% in size
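Cell-based qHTS in HEPG2 carrying a CAGA-GFP Smad reporter; compounds added before 500 pg/mL final TGF-beta, 18 h incubation at 37 degrees C, GFP fluorescence quantified per cell by imaging cytometry.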
An asterisk follows results filed as active; i = inactive; ? = inconclusive; / = not tested or not shown. Only some compounds are listed: those with a hit (about 19% of all), similar ones and a draw of the others. Unless noted, calls follow the shape of the dose curve; as a rule, active = well fitted curve in the direction sought with a large enough effect; inconclusive = small, poorly fitted or top-dose-only effect, or another doubt; inactive = no such curve, though single readings can be large; an effect the other way counts as inactive or inconclusive.

SMILES	IL1B secr inh	HepG2 tox	TDP1 cell CPT	TDP1 cell noCPT	ASM inhibitor	TGFb inhibitor
Cc1cc(-n2c(C)c3c(C)nnc(C)c3c2C)ccc1N	/	4%	8.2µM*	?	-8%	-13%
COc1ccc2c(c1OC)c(=O)n1c3ccc(OC(C)C(=O)NCCCN4CCOCC4)cc3c3ccnc2c31 (configuration not stated)	?	-10%	13µM*	6.5µM*	i	22%
COc1ccc2c(c1)OC[C@H]1[C@H]2N2C(=O)c3ccc(C)cc3NC(=O)[C@@]2(C)[C@H]1c1ccccc1	?	-24%	23µM*	?	-23%	?
Cc1cc(/C=C2\SC(=Nc3ccc(F)cc3)NC2=O)c(C)n1-c1ccc(S(N)(=O)=O)cc1	-8	25%	5.2µM*	5.2µM*	-21%	?
O=[N+]([O-])c1ccc(N2CCN(C(=S)c3cccc([N+](=O)[O-])c3)CC2)cc1	-16	13%	15µM*	21µM*	-5%	2%
C[C@]12CC[C@@H]3c4ccc(O)cc4CC[C@H]3[C@@H]1CC[C@@H]2OP(=O)(O)O	/	/	-6%	0%	/	/
COc1ccc(S(=O)(=O)N2CCOCC2)cc1NC(=O)CN(C)Cc1c(F)cccc1Cl	-66*	2%	?	21µM*	4%	?
CCOc1ccc2oc(=O)cc(CN3CCN(C(=O)c4cccc(Cl)c4)CC3)c2c1	/	-35%	-30%	?	/	?
COc1ccc(-n2nc(C(=O)N3CCCC(C)C3)c3c4ccccc4n(C)c3c2=O)cc1Cl (configuration not stated)	/	3%	16µM*	-97%	/	-8%
Cc1cccc(C)c1C(O)c1ncc(-c2ccccc2C(F)(F)F)[nH]1 (configuration not stated)	17	-5%	-29%	?	/	-11%
CCN(CC(=O)NCc1ccc(Cl)cc1)C(=O)COc1ccc(C)cc1C	2	7%	?	?	1%	-5%
CN1CCN(c2ccc(NC(=O)c3cccc(OCc4ccccc4)c3)cc2)CC1	0	-75%	23µM*	23µM*	-11%	?
O=C(NCCn1cc(SCc2cccc(F)c2)c2ccccc21)c1cccc(C(F)(F)F)c1	/	-48%	?	16µM*	/	?
CC(C)(C)Cc1nnc(NC(=O)CCC2CCCCC2)s1	30	2%	14%	-16%	1%	7%
COc1ccccc1NC(=O)Cn1nnc(-c2ccccc2NC(=O)c2cccs2)n1	-16	-8%	?	21µM*	-3%	2%
COc1cccc(-n2c(SCC(=O)Nc3cc(C)on3)nc3ccccc3c2=O)c1	-6	-21%	?	?	-1%	1%
COCCOC(=O)C1=C(C)NC(=O)NC1c1cn(-c2ccccc2)nc1-c1ccccc1 (configuration not stated)	/	-1%	0%	1%	/	13%
CCN(CC)C(=O)c1cccc(-c2csc(C(NC(C)=O)c3ccccc3)n2)c1 (configuration not stated)	6	7%	?	?	/	20%
CCOc1cccc(CNCCCSc2ncccn2)c1	-23	13%	4.6µM*	15µM*	0%	24%
COCCn1c(-c2cccs2)nc2nc3ccccc3nc21	25	-31%	?	?	i	-5%
CCn1cc(C(=O)NCc2ccco2)c(=O)c2cc(F)c(N3CCN(C(=O)c4ccco4)CC3)cc21	?	-27%	21µM*	?	-1%	-9%
COc1cccc(-c2sc3ccc(OC)cc3c2-c2ccc(C(N)=O)cc2)c1	-25	-21%	?	-23%	3%	-2%
Cc1ccc(N(CC(=O)NCC(O)c2ccccc2)S(=O)(=O)c2ccc(C)cc2)cc1 (configuration not stated)	-94*	-8%	-1%	-23%	-2%	9%
Cn1c(=O)c2c(ncn2CC(=O)OCC(=O)c2ccc(OC(F)F)cc2OC(F)F)n(C)c1=O	-8	1%	-26%	-20%	/	0%
Cc1csc(NC(=O)c2cccc(S(=O)(=O)N3CCN(C)CC3)c2)n1	35	2%	?	?	0%	1%
SMILES	IL1B secr inh	HepG2 tox	TDP1 cell CPT	TDP1 cell noCPT	ASM inhibitor	TGFb inhibitor
Cc1cc(NC(=O)c2ccc3nccnc3c2)ccc1Br	9	-20%	?	?	-5%	3%
COc1ccc(CN2CCC(Oc3ccc(C(=O)N4CCCCC4)cc3)CC2)cc1C	-53*	-49%	?	?	-1%	0%
Cc1cc(C(=O)COC(=O)/C=C/c2cccc(Br)c2)c(C)n1C	-13	17%	-12%	?	-1%	-2%
Cc1cccc(CNc2nc(-c3ccc(C(=O)N(C)C)cc3)nc3ccccc23)c1	/	/	23µM*	2.9µM*	/	/
Cc1ccc(NC(=O)C2CCCN2S(=O)(=O)c2ccc3nc(-c4ccccc4)[nH]c3c2)cc1C (configuration not stated)	/	-25%	?	23µM*	/	?
O=C(Nc1ccc(-c2cnco2)cc1)c1ccccc1	-71*	7%	1%	2%	0%	1%
CN(Cc1ccccc1)C(=O)c1ccc(NC(=O)Cc2ccc(NC(=O)C3CCN(C(=O)c4ccccc4)CC3)cc2)cc1	8	-3%	?	?	4%	-2%
O=C(NC1CCN(Cc2ccccc2)CC1)c1cccc(OC(F)F)c1	?	-3%	-12%	-20%	3%	-10%
COc1ccc(NC(=O)C2(C)CCN2C(=O)Cc2ccccc2)cc1OC (configuration not stated)	4	2%	?	?	/	8%
CCOc1cccc(C2c3[nH]c4ccccc4c3CCN2C(=O)CSc2ccccc2)c1 (configuration not stated)	/	-17%	?	?	/	-28%
CC(=O)N(C)c1ccc(OCC(O)Cn2c(C)nc3ccccc32)cc1 (configuration not stated)	0	-2%	5.8µM*	6.5µM*	-2%	-4%
COCCCNS(=O)(=O)c1ccc(SC)cc1	32	0%	2%	?	-1%	8%
Cc1nn(Cc2ccccc2)c(C)c1NC(=O)CSc1nc2sc3c(c2c(=O)n1C)CCC3	39	-24%	?	18µM*	-1%	10%
Cc1c(C(=O)NCc2ccc3c(c2)OCCO3)sc(=O)n1Cc1ccc(S(=O)(=O)N(C)C)cc1	-14	-15%	18µM*	15µM*	/	?
COc1ccc(OC)c(NS(=O)(=O)c2ccc3[nH]c4c(c3c2)CCCCC4)c1	/	-55%	/	/	/	?

High-throughput results deposited in PubChem by National Center for Advancing Translational Sciences (NCATS).
